# Assay results as given in the supplement of paper PMC9694430.
# Structures can show the parent of a compound that is named as a salt.
# Test system: LOC_OS06G16330-cb003
# Assay: thermal shift delta Tm vs DMSO control; higher = stronger stabilization (binding)
# Settings: 12.5 µM; protein concentration 2 µM
# Outline: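 Rice kinase domain constructs, made in E. coli and purified, were placed in 96-well plates at 2 μM in 19.5 μl of 100 mM potassium phosphate pH 7.5, 150 mM NaCl, 10% glycerol and 5 × SYPRO Orange, with compound in DMSO. A temperature ramp from 25°C to 95°C at 0.05°C/s was used for differential scanning fluorimetry. The melting temperature shift is a triplicate mean compared with DMSO-only protein, derived from Boltzmann fits.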
# 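Also: purified Escherichia coli-expressed rice kinase domain construct.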
# Chain of LOC_OS06G16330-cb003 (as listed by the source): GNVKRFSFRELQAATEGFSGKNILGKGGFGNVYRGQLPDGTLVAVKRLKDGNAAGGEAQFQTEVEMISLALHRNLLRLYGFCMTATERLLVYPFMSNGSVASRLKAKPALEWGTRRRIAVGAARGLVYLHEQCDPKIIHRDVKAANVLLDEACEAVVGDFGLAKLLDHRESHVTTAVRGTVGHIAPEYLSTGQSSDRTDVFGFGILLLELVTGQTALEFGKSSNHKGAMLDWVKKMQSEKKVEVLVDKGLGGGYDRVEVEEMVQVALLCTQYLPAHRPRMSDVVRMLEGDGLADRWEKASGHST
row,SMILES,thermal shift delta Tm [°C]
1,CC(C)(C)c1cnc(CSc2cnc(NC(=O)C3CCNCC3)s2)o1,0.18
2,CN(C)C/C=C/C(=O)Nc1cc2c(Nc3ccc(F)c(Cl)c3)ncnc2cc1O[C@H]1CCOC1 [Afatinib (BIBW2992) Dimaleate],2.05
3,O=C1c2c(O)cc(O)cc2OC(c2ccc(O)c(O)c2)C1O (stereo not drawn) [Taxifolin (Dihydroquercetin)],-0.04
4,CCN(CC)CCNC(=O)c1c(C)[nH]c(/C=C2\C(=O)Nc3ccc(F)cc32)c1C [Sunitinib Malate],7.74
5,COc1cc(Nc2ncc(F)c(Nc3ccc4c(n3)N(COP(=O)(O)O)C(=O)C(C)(C)O4)n2)cc(OC)c1OC [Fostamatinib (R788)],12.2
6,CC(C)(C)c1nc(-c2ccc(NC(=O)Nc3cccc(C(F)(F)F)c3)c3ccccc23)c2c(N)nccn12 [kira6],4.28
7,CNC(=O)c1cc(Oc2ccc(NC(=O)Nc3ccc(Cl)c(C(F)(F)F)c3)cc2)ccn1 [Sorafenib Tosylate],1.91
8,CC(=O)Nc1nc(C)c(-c2ccc(Cl)c(S(=O)(=O)NCCO)c2)s1,0.63
9,CCc1nc(-c2cccc(C)c2)c(-c2ccnc(NC(=O)c3ccccc3)c2)s1,0.66
10,C[C@@]1(C(=O)Nc2ccc(F)nc2)CCCN1c1nc(Nc2cc(C3CC3)n[nH]2)c2cccn2n1,7.13
11,COc1ccc(Cl)cc1NC(=O)Nc1cc(C)nc2ccccc12,0.31
12,C=CC(=O)Nc1cccc(Nc2nc(Nc3ccc(OCCOC)cc3)ncc2F)c1,7.95
13,CC(C)c1c2cc(-c3ccnc(NC4CCC(NC5CCOCC5)CC4)n3)ccc2nn1C (stereo not drawn),3.01
